Results published in PubChem BioAssay (Tox21).
Values joined by “and” are separate entries in the source; they are usually repeats but may differ in a detail not shown here. Identical values can stand only once. Records with an inconclusive call do not appear. Entries that show only a call come without a potency. Some compounds were tested as several samples or in several runs, with calls that do not always agree. Active and inactive are the calls of the source. Calls follow the shape of the dose curve; as a rule, active = well fitted activation curve with a large enough effect in the repeat runs; inconclusive = weak or mixed curves; inactive = no such curve, though single readings can be large or run the other way.

Molecular target: Nuclear receptor subfamily 1 group I member 3 (Homo sapiens) (UniProt Q14994)
Assay: qHTS assay to identify small molecule agonists of the constitutive androstane receptor (CAR) signaling pathway (AID 1224839); also: nearly all actives have a fitted effect of over 15% in size;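 as to activation: HepG2 cells stably carrying human CAR and a CYP2B6 luciferase reporter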
Conditions: HepG2 hCAR CYP2B6-luciferase, agonist mode, 24 h; series mostly up to 92.4 µM
Excerpt: National Center for Advancing Translational Sciences [NCATS] NIH Chemical Genomics Center [NCGC] U.S. Environmental Protection Agency [EPA] National Institutes of Environmental Health Sciences [NIEHS] National Toxicology Program [NTP] Assay overview: The constitutive androstane receptor (CAR) is a nuclear receptor which regulates multiple drug metabolizing enzymes (DMEs) and transporters. Activating CAR will generally increase the transcription and subsequent translation of CYP2B6 and CYP3A4. These two DMEs represent about 50% of the drug metabolizing potential in the body. […] Recently, there have also been studies performed indicating CARs role in energy metabolism and cancer therapy. Therefore, inducing CARs activity could have a potential effect on diabetes and cancer. Identifying environmental toxins and compounds which modulate CAR, through the use of the Tox21 10K compound collection, will be an important step in determining the toxicity and potential therapeutic effects these factors will have on the human body.
Assay Protocol Summary: A double-stable (hCAR and CYP2B6-2.2kb) transfected cell line, derived from human hepatoma (HepG2) cells, was utilized for the duration of the quantitative high-throughput screens. The HepG2-CYP2B6-hCAR cells suspended in DMEM culture medium supplemented with 10% FBS, 5 ug/mL blasticidin, 0.5 mg/mL geneticin, 100 U/mL penicillin and 100 ug/mL streptomycin were dispensed at 2500 cells/4 uL/well in 1536-well white solid bottom plates using a Multidrop Combi. After the assay plates were incubated at 37 C/5% CO2 for 4 hrs, 23 nL of compounds at 15 concentrations (from 5-48 columns) or positive control (from 1 to 4 columns) were transferred to the assay plates using a Pintool station. One uL of PK11195, was added using a Flying Reagent Dispenser to generate a final concentration of 0.75 uM PK11195 inside each well. After a 24 hr incubation period at 37 C/5% CO2, four uL of ONE-Glo reagent was added into the assay plates using a Flying Reagent Dispenser. After a 30 min incubation period at room temperature, the luminescence intensity in the assay plates was measured using a ViewLux plate reader.
Potency is read from the fitted curve at half-maximal effect.

Chain of Nuclear receptor subfamily 1 group I member 3 (Homo sapiens) (Q14994 whole entry, looked up): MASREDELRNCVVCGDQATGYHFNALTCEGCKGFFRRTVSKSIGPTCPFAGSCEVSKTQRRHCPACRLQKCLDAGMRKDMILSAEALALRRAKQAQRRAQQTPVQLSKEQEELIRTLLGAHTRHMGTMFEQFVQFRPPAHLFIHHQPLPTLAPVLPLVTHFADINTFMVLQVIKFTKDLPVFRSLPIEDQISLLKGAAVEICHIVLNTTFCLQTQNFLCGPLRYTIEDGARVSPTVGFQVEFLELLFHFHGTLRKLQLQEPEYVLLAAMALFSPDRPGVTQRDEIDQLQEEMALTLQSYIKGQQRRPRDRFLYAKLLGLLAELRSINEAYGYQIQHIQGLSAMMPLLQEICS

SMILES	Potency
C=C(C)C(=O)OCC1CO1 (stereo not given)	inactive
COc1ccc(C=O)cc1	inactive
C=CCc1ccc2c(c1)OCO2	inactive
c1nc[nH]n1	inactive
Nn1cnnc1	inactive
O=c1oc2ccccc2c(O)c1C(CC(O)c1ccc(-c2ccc(Br)cc2)cc1)c1ccccc1 (stereo not given)	inactive
CCCCCc1cc(O)cc(O)c1	54.5 µM (active)
O=[N+]([O-])c1ccc(O)c([N+](=O)[O-])c1	inactive
O=P(Oc1ccccc1)(Oc1ccccc1)Oc1ccccc1	21.6 µM (active) and 19.3 µM (active)
O=P(O)(O)CCCl	inactive
NCc1cccnc1	inactive
CCOc1cc(Oc2ccc(C(F)(F)F)cc2Cl)ccc1[N+](=O)[O-]	inactive
C#C[C@]1(O)CC[C@H]2[C@@H]3CCC4=CC(=O)CC[C@]4(C)[C@H]3CC[C@@]21C	inactive
Cc1ccc2c(c1N)C(=O)c1ccccc1C2=O	4.28 µM (active) and 7.7 µM (active)
CCC(CC)Nc1c([N+](=O)[O-])cc(C)c(C)c1[N+](=O)[O-]	49.2 µM (active) and 24.3 µM (active)
CN(C)c1ccc(C(=O)c2ccc(N(C)C)cc2)cc1	1.93 µM (active)
Nc1cccnc1	inactive
CCCCC(CC)COC(=O)Cl (stereo not given)	inactive
CC(C)N(C(=O)SCC(Cl)=C(Cl)Cl)C(C)C	inactive
CC(C)C(=O)OCC(C)(C)C(OC(=O)C(C)C)C(C)C (stereo not given)	inactive

SMILES	Potency
Cc1c(COC(=O)[C@@H]2[C@H](/C=C(\Cl)C(F)(F)F)C2(C)C)cccc1-c1ccccc1	inactive
CCc1cccc(CC)c1N(COC)C(=O)CCl	18.7 µM (active) and 19.3 µM (active)
CNC(=O)Oc1cccc2c1OC(C)(C)O2	inactive
C#CCOS(=O)OC1CCCCC1Oc1ccc(C(C)(C)C)cc1 (stereo not given)	inactive and 5.45 µM (active)
CCCCCCCCOC(=O)c1ccccc1C(=O)OCCCCCCCC	inactive and 17.2 µM (active)
COP(=O)(OC)OC	inactive
c1cc(OCC2CO2)ccc1Cc1ccc(OCC2CO2)cc1 (stereo not given)	inactive
Nc1ccc(-c2ccccc2)cc1	30.6 µM (active)
CC(C)=CC1C(C(=O)OCc2coc(Cc3ccccc3)c2)C1(C)C (stereo not given)	34.4 µM (active) and 27.3 µM (active)
CC(O)CCO (stereo not given)	inactive
CC(C)(OOC(C)(C)c1ccccc1)c1ccccc1	24 µM (active) and 8.63 µM (active)
Nc1c(Cl)cc([N+](=O)[O-])cc1Cl	inactive
Nc1ccc(Cl)c(Cl)c1	inactive
Nc1ccncc1	inactive
Cc1ccccc1[N+](=O)[O-]	inactive
Cc1cccc(N)c1N	59.1 µM (active) and 54.5 µM (active)
CC(C)(C)c1ccccc1O	inactive
CN(C)C(=O)Nc1ccc(Cl)cc1	inactive
CCC(C)c1ccc(O)cc1 (stereo not given)	inactive
O=S(=O)(Oc1ccc(Cl)cc1)c1ccc(Cl)cc1	69.5 µM (active) and 48.6 µM (active)
